Consider 18 molecules from PubChem BioAssay (NCATS).

The nature of test [1]: Validation screen for inhibitors of Lassa infection (AID 463096; calls by dose curve; also: potency is read from the fitted curve at half-maximal effect).
Test [2] deals with Ubiquitin carboxyl-terminal hydrolase 2 (Homo sapiens) (UniProt O75604). Description: qHTS Validation Assay for Inhibitors of Ubiquitin-specific Protease USP2a Using CHOP2 as the Reporter (AID 463106). The gist of the method:
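10nM USP2 core + cpd, 30min RT; add 25nM Ub-CHOP2/25nM substrate; 60min RT; FI 485/531nm. Buffer Tris pH 8.0, CaCl2, BME, CHAPS. Norm. to NEM = 100% inhibition; time-zero read flags fluorescent artifacts.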

For test [3], the target named is Tumor susceptibility gene 101 protein (Homo sapiens) (UniProt Q99816). Kind of test: qHTS Validation Assay for Iinhibitors of HIV-1 Budding by Blocking the Interaction of PTAP/TSG101 (AID 485342; calls by dose curve). The method in brief:
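Tsg101 binding domain (10 uM) with FITC-labeled PTAP peptide (50 nM) in HEPES pH 7.5 buffer, 20 min at r.t. with compounds. Binding measured by fluorescence polarization.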

Test [4] has as its target Beta-2 adrenergic receptor (Homo sapiens) (UniProt P07550). Description: qHTS validation assay of beta-arrestin-biased ligands of beta2-adrenergic receptor (AID 485366). The gist of the method:
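Tango cells expressing recombinant beta2-AR and beta-arrestin with tTA-driven luciferase, in DMEM with 1% FBS. Compounds were titrated up to 46 microM for 18 hr at 37 degrees C. Luminescence was read 15 min after substrate; curves were fitted and class-assigned.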
Background: qHTS replaces the single test concentration by a dilution series.

The target in test [5] is ATP-dependent 6-phosphofructokinase (Trypanosoma brucei brucei) (UniProt O15648). Description: qHTS Validation Assay to Find Inhibitors of T. brucei phosphofructokinase (AID 485368). To be noted: T. brucei PFK enzyme assay, qHTS 7-point titration; at 57.5 µM (top of the series). The gist of the method:
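Activity was read as ADP production by luminescence (ADP-Glo) after 45 min at room temperature. The enzyme was 1.25nM PFK in 0.1M TEA pH 8.0 with 0.5 mM F6P, 0.1mM ATP and 5 mM MgCl2. Compounds were titrated up to 57 uM and % activity normalized to no-enzyme and full-enzyme controls.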

Test [6] addresses Thioredoxin reductase 1, cytoplasmic (Rattus norvegicus) (UniProt O89049). Description: qHTS Assay for Substrates of Mammalian Selenoprotein Thioredoxin Reductase 1 (TrxR1) (AID 488772).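 Also: NADPH fluorescence in the first read after selenite addition and not the 8 min delta; a drop in NADPH fluorescence below the no-compound background marks a TrxR1 substrate.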 The gist of the method:
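Quantitative HTS in Tris-HCl buffer at pH 7.5 with EDTA and Tween-20, using rat TrxR1, 400 uM NADPH and 400 uM selenite (final). A fall in initial NADPH fluorescence relative to background marked substrate behaviour.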

Test [7] has the same target. Kind of test: qHTS Assay for Inhibitors of Mammalian Selenoprotein Thioredoxin Reductase 1 (TrxR1) (AID 488773).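 Also: drop in NADPH fluorescence over an 8 min run after selenite addition; nearly all actives have a fitted effect of over 40% in size.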 To be noted: Potency: inhibition. The gist of the method:
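Steps: enzyme (90 nM) plus NADPH (400 uM final), 5 min at ~22 deg C; compound added, 15 min; selenite (400 uM final) added; fluorescence followed for 8 min. Concentration-response curves derived from the normalized delta values.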

For test [8], the target named is Flap endonuclease 1 (Homo sapiens) (UniProt P39748). Description: qHTS Validation Assay for the Inhibitors of Human Flap endonuclease 1 (FEN1) (AID 488816). Also: potency is read from the fitted curve at half-maximal effect. The gist of the method:
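Readings taken at 0 and 15 min after starting the reaction with 50 nM (final) substrate supplied the signal. Compounds had first sat with 10 nM FEN1 reagent for 15 min at room temperature. Values come from Hill-equation concentration-response fits.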

For test [9], the target named is M-phase phosphoprotein 8 (Homo sapiens) (UniProt Q99549). Kind of test: qHTS Validation Assay for Inhibitors for MPP8 Chromodomain Interactions with Methylated Histone Tails (AID 488949). Also: nearly all actives have a fitted effect of over 55% in size. Also: potency is read from the fitted curve at half-maximal effect. The method in brief:
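MPP8 (50 nM) was pre-bound to 50 nM biotinylated H3(1-18)K9me3 peptide in PBS pH 7.4 with 0.01% Tween-20. Compounds were then added for 30 min at room temperature, and complex disruption was read by AlphaScreen with streptavidin donor and nickel-chelate acceptor beads.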

Test [10] deals with Chromobox protein homolog 1 (Homo sapiens) (UniProt P83916). Kind of test: qHTS Validation Assay for Inhibitors of HP1-beta Chromodomain Interactions with Methylated Histone Tails (AID 488953). Also: nearly all actives have a fitted effect of over 50% in size. Also: potency is read from the fitted curve at half-maximal effect. The gist of the method:
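HP1-beta (50 nM) was preincubated 30 min at room temperature with biotinylated H3(1-18)K9me3 peptide (50 nM) in PBS pH 7.4, 0.01% Tween-20, then with compounds 30 min. AlphaScreen signal was read after streptavidin donor/nickel chelate acceptor beads (10 ug/mL final).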

Test [11] deals with Transient receptor potential cation channel subfamily V member 1 (Homo sapiens) (UniProt Q8NER1). Description: HTS Assay for Compounds that Act as Enhancers of the Vanilloid Receptor 1 (AID 488979). The method in brief:
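Calcium influx kinetics via Fluo-8 (480/520 nm) in TRPV1-expressing cells, 2000/well cultured overnight at 35.5C. Compound-alone read 3 min (agonist phase), followed by EC20 capsaicin challenge for 2 min (enhancer phase).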

For test [12], the target named is Thyrotropin receptor (Homo sapiens) (UniProt P16473). Description: qHTS Assay for Antagonists of the Thyroid Stimulating Hormone Receptor (AID 488980). The method in brief:
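TSHR-transfected HEK293 cells (2000/well) in HEPES-buffered HBSS with 70 uM RO 20-1724 were stimulated with 4 nM TSH (EC80, final) in the presence of compound. cAMP was measured by HTRF competition after lysis and 30 min at RT.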

Test [13] has as its target D(1A) dopamine receptor (Homo sapiens) (UniProt P21728). Kind of test: HTS Assay for Allosteric Agonists of the Human D1 Dopamine Receptor: Primary Screen for Agonists (AID 488981). Also: potency is read from the fitted curve at half-maximal effect. The gist of the method: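 Calcium flux in an inducible, force-coupled HEK293 Trex D1 line (overnight at 30 C): agonist mode is the 180 s kinetic read after compound; potentiator mode is the following 180 s read after dopamine at EC20.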

A short description of test [14]: Cytometry Cell-Based qHTS for Inhibitors of the mTORC1 Signaling Pathway in MEF cells (AID 2668).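 Also: Tsc2-/- p53-/- mouse embryonic fibroblasts stably re-expressing wild-type Tsc2; percent cells positive for phospho-rpS6 Ser235/236 relative to propidium iodide stain.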 The gist of the method: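 MEFs (Tsc2-/-, p53-/- stably expressing WT Tsc2) treated 24 h at 37 degree Celsius, fixed, stained with Alexa-488 anti-phospho-rpS6 Ser235/236 and propidium iodide; Acumen laser scanning. Reported as % positive cells, phospho-S6 normalized to PI.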

Test [15] in a line: qHTS Validation Assay to Find Inhibitors of Chronic Active B-Cell Receptor Signaling (AID 485345; active = well fitted curve in the direction sought with a large enough effect in the main read-out, with a control signal flat, not every such curve was filed as active). The gist of the method:
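Read-out: ratio of filter-corrected green (IkappaBalpha fusion) to red (native) luciferase signal in doxycycline-induced TMD8 cells after 4 h at 37C. Titration spanned 46 uM–3 nM; Data were normalised to basal cells and 10 uM MG-132 wells.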

A short description of test [16]: Quantitative high throughput screen for delayed death inhibitors of the malarial parasite plastid, 96 hour incubation (AID 488745). Also: nearly all actives have a fitted effect of over 70% in size. The method in brief: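 P. falciparum carrying an integrated firefly luciferase reporter, grown in erythrocytes (2% hematocrit, 0.1% parasitemia final) in RPMI 1640/0.5% Albumax, was exposed to compound for 96 h (two generations) at 37 C, 5% CO2. Luminescence decrease indicated growth inhibition.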

Test [17] can be described thus: Quantitative high throughput screen for delayed death inhibitors of the malarial parasite plastid, 48 hour incubation (AID 488752). Also: nearly all actives have a fitted effect of over 65% in size. The method in brief: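 Erythrocytes infected with P. falciparum carrying an integrated firefly luciferase reporter (2% hematocrit, 0.1% parasitemia final) were exposed to compounds in RPMI 1640/0.5% Albumax for 48 h at 37 C, 5% CO2. Growth inhibition was scored as reduced luminescence.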

Test [18] concerns the target Methanococcus maripaludis chaperonin (MmCpn) (UniProt Q6LX38). Description: High-Throughput Screening for Modulators of Cytosolic Chaperonin Activity: MmCpn Primary Screen (AID 488978).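 Also: 50 nM MmCpn enzyme hydrolysing 30 µM ATP at 37 °C.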 The method in brief: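 MmCpn at 50 nM final was preincubated 5 min at RT with compound. ATP was then added at 30 uM final for 10 min at 37 C. ADP formed was detected by Transcreener HTRF (665/590 nm).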

Test [19] addresses DNA polymerase III PolC-type (Bacillus subtilis (strain 168)) (UniProt P13267). Kind of test: qHTS Validation Assay for the Inhibitors of DNA Replication in Gram-Positive Bacteria (AID 485295).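 Also: PicoGreen fluorescence of double-stranded DNA made on primed circular M13 template.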 The gist of the method: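 Reconstituted B. subtilis Pol III holoenzyme (PolC, beta clamp, SSB, primase) preincubated with compound, then M13Gori single-stranded circular template with dNTPs/NTPs added; room temperature reaction. Stopped with EDTA/PicoGreen; dsDNA fluorescence read, EDTA as full-inhibition control.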

The nature of test [20]: Validation screen for small molecules that induce DNA re-replication in MCF 10A normal breast cells (AID 463097). Also: nearly all actives have a fitted effect of over 60% in size. The method in brief: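 MCF 10A cells exposed to compound 48 hr at 37 C, 5% CO2, then Hoechst-stained 40 min. Laser-scanning imaging of nuclear DNA content (405 nm ex, 500-530 nm em); re-replication scored as rise in nuclei with elevated fluorescence intensity.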

Each structure is given as a SMILES string. Inconclusive results are not listed. Activity calls are given as the source filed them. Unless noted, calls follow the shape of the dose curve; as a rule, active = well fitted curve in the direction sought with a large enough effect; inconclusive = small, poorly fitted or top-dose-only effect, or another doubt; inactive = no such curve, though single readings can be large; an effect the other way counts as inactive or inconclusive.

Sequence of Thyrotropin receptor (Homo sapiens) (P16473 whole entry, looked up): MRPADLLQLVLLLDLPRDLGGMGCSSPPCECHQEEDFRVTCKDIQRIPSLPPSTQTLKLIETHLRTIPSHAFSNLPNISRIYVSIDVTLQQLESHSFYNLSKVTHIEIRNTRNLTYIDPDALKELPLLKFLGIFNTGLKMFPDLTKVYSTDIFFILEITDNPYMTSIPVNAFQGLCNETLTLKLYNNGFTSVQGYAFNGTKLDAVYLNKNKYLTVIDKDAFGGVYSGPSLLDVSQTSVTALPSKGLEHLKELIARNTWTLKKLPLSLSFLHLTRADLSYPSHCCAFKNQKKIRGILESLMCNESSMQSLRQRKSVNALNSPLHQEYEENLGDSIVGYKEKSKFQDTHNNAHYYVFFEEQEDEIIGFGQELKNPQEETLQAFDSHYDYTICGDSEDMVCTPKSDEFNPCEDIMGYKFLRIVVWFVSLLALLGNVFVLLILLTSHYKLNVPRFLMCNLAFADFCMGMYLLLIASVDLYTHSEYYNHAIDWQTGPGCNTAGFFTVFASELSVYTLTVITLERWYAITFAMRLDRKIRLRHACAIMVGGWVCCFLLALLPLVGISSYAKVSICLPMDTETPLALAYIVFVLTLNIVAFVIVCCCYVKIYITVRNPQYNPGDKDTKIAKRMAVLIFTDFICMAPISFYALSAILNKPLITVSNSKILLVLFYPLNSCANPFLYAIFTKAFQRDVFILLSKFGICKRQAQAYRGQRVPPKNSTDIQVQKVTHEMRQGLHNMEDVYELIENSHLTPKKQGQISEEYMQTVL
Sequence of D(1A) dopamine receptor (Homo sapiens) (P21728 whole entry, looked up): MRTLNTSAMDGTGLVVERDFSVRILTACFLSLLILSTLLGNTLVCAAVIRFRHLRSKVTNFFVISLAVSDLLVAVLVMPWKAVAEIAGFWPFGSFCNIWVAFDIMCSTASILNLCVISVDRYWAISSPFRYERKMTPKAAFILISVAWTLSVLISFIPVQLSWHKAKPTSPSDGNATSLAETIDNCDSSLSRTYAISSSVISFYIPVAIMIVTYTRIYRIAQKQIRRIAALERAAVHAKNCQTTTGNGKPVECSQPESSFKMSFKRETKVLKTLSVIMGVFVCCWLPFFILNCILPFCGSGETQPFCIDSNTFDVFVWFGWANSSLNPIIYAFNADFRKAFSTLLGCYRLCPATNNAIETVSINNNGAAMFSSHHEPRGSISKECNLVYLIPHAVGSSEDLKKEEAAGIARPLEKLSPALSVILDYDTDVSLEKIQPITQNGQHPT
Sequence of Tumor susceptibility gene 101 protein (Homo sapiens) (Q99816 whole entry, looked up, the tested form may be a part): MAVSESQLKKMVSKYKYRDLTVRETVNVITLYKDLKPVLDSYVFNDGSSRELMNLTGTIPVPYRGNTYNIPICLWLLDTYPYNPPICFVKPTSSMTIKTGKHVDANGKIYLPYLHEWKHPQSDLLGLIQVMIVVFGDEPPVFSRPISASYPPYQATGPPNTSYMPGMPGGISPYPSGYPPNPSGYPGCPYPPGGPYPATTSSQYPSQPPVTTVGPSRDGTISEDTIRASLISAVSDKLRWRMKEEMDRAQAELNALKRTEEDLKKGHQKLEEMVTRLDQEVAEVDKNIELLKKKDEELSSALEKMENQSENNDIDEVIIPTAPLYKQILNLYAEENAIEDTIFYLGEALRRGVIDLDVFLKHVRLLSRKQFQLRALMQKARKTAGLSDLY
Sequence of ATP-dependent 6-phosphofructokinase (Trypanosoma brucei brucei) (O15648 whole entry, looked up): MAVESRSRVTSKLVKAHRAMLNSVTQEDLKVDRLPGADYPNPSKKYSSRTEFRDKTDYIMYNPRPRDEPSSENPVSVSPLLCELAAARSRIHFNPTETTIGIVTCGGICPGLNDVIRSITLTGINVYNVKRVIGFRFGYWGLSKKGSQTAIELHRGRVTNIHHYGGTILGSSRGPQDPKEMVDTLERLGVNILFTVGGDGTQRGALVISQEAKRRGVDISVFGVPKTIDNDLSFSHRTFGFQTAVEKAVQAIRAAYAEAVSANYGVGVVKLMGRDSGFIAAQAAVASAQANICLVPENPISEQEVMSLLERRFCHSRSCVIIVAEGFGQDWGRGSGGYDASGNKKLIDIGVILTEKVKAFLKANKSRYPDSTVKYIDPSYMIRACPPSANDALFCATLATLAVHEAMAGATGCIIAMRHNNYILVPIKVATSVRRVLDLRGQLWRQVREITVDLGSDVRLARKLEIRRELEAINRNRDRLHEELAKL
Sequence of Methanococcus maripaludis chaperonin (MmCpn) (Q6LX38 1-543): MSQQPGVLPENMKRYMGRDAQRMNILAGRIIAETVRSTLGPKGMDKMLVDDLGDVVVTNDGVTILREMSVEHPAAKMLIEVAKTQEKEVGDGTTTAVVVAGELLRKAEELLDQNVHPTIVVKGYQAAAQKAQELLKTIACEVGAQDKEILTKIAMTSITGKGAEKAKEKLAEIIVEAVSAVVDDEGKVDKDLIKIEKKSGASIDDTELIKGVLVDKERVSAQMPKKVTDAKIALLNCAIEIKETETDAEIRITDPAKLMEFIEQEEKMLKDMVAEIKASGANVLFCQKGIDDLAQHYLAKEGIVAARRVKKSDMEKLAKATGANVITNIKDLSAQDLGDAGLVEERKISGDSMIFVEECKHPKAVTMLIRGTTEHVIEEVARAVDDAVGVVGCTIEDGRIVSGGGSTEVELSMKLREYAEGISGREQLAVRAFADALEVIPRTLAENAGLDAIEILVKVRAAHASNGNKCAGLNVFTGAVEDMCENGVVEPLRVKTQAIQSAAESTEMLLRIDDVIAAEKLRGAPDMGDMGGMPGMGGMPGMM
Sequence of Transient receptor potential cation channel subfamily V member 1 (Homo sapiens) (Q8NER1 whole entry, looked up): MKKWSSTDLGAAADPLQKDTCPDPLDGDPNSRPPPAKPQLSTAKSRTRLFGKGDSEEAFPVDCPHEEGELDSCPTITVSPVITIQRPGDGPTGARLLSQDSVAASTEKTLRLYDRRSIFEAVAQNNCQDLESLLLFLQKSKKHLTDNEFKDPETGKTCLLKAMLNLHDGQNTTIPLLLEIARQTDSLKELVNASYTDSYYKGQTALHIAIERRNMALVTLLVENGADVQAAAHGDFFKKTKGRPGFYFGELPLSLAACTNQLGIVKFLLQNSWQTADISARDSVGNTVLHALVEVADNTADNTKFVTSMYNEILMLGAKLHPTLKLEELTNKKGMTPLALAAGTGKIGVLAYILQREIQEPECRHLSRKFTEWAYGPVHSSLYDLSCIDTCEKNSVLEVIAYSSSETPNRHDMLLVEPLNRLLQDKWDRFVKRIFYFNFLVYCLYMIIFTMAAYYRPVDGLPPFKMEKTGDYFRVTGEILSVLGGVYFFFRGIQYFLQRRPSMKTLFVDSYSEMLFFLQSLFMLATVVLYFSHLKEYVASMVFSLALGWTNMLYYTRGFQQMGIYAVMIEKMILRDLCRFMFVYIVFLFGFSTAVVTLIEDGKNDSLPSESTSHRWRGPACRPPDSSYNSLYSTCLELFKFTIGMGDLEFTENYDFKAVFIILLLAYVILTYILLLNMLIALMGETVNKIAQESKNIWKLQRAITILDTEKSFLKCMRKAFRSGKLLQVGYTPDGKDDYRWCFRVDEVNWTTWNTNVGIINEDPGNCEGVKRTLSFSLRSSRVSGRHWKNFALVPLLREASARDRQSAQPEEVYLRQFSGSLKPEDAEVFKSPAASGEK
Sequence of M-phase phosphoprotein 8 (Homo sapiens) (Q99549 whole entry, looked up): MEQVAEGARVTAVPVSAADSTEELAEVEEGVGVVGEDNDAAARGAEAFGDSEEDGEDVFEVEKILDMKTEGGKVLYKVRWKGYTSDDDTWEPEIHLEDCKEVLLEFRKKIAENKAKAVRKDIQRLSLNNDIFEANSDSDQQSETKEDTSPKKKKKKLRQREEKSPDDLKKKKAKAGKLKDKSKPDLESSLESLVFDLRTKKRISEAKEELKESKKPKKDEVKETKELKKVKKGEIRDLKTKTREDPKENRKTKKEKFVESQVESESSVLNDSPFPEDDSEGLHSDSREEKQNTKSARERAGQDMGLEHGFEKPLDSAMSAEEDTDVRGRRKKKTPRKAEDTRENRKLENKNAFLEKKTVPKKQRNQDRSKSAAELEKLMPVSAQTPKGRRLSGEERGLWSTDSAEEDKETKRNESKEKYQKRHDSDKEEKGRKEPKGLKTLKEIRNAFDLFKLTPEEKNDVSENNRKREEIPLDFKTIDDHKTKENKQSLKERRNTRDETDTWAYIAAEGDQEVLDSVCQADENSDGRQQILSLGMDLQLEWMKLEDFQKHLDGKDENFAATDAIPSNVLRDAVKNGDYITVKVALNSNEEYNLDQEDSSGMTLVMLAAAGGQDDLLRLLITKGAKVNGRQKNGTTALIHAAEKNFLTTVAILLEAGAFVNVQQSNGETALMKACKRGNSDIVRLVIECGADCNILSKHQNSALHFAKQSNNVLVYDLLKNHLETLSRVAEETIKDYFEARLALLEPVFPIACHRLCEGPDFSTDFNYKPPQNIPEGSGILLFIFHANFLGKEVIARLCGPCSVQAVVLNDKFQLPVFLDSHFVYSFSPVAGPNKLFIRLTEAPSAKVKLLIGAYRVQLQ
Sequence of Beta-2 adrenergic receptor (Homo sapiens) (P07550 whole entry, looked up): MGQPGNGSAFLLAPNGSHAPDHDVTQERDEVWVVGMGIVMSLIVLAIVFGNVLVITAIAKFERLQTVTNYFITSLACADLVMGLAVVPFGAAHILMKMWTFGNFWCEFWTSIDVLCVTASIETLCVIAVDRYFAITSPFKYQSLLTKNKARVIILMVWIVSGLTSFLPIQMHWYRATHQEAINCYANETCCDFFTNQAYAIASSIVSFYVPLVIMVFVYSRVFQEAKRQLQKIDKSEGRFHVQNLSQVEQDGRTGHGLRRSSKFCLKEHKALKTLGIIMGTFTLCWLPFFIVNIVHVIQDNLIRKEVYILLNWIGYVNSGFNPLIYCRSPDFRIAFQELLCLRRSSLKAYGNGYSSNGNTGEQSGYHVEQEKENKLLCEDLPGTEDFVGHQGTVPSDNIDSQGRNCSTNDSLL
Sequence of Chromobox protein homolog 1 (Homo sapiens) (P83916 whole entry, looked up): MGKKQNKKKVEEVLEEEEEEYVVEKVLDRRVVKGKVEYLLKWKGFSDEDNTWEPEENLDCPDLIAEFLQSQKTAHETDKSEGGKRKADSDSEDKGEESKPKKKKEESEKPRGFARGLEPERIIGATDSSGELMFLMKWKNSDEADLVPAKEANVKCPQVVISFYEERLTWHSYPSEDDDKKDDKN

With `CC(C)C[C@H](NC(=O)[C@@H](O)[C@H](N)Cc1ccccc1)C(=O)O`, the Potency entry in [1] is “inactive”.
Consider `Cc1c(C(=O)c2cccc3ccccc23)c2cccc3c2n1[C@H](CN1CCOCC1)CO3`, for which the Potency entry in test [1], in [2], in [7], in [8], in test [9] and in test [13] was “inactive” each time. In addition, the outcome in test [3], in test [4], in test [5], in test [6], in test [11] and in test [12] was inactive. In addition, the Potency in test [10] was 0.006 µM (active).
Regarding `CC[C@H](CO)Nc1nc(NCc2ccccc2)c2ncn(C(C)C)c2n1`, the Potency result in [1] was “inactive”.
On to `CNCCc1ccc(O)c(O)c1`, for which the Potency result in [14], in test [1], in test [16], in test [17] and in test [9] was “inactive” throughout. Besides, the call in [3], in [15], in test [4], in test [6], in test [18] and in [11] was inactive. For the same molecule, in [12], the call was inactive. For the same molecule, the Potency was 2.99 µM (active) in test [8] and 0.282 µM (active) in test [13].
As for `c1ccc(C2(c3ccccc3)CC2C2=NCCN2)cc1` (stereo not drawn), the Potency result in test [14], in test [19], in test [7], in test [8], in test [9] and in [10] was “inactive” each time. Moreover, the Potency result in test [13] was “inactive”. Further, the outcome in test [3], in [15], in test [4], in test [5], in test [6] and in test [18] was inactive.
For `Cn1cnc(CCN)c1`, the Potency result in [1], in test [20], in test [16], in test [17], in test [7] and in [8] was “inactive” throughout. Besides, the Potency result in test [9], in [10] and in test [13] was “inactive” each time. Besides, the result in test [3], in test [15], in [4], in test [6], in [18] and in test [11] was inactive. Besides, the call in test [12] was inactive.
For `O=C(N[C@H]1CN2CCC1CC2)c1ccc(Cl)cc1`, the Potency result in test [14], in test [2], in [8], in [9], in test [10] and in [13] was “inactive” each time. In addition, the result in [3], in test [15], in test [4], in test [5], in test [6] and in test [18] was inactive.
On to `NCCCC(N)(C(=O)O)C(F)F` (stereo not drawn), for which the Potency entry in test [1] was “inactive”.
For `CC(=O)[C@H]1CCC2C3CC[C@H]4C[C@H](O)CC[C@]4(C)C3CC[C@@]21C` (stereo partly drawn), the Potency entry in test [14], in test [1], in test [16], in [17], in test [8] and in test [9] was “inactive” in each case. The Potency entry in test [10] and in [13] was “inactive” each time. The outcome in [3], in test [15], in test [4], in test [6], in test [18] and in test [11] was inactive. Further, in [12], the result was inactive.
For `CC(C)(C)NCC(O)c1ccc(O)c(CO)c1` (stereo not drawn), the Potency result in test [1] was “inactive”.
Same read-out and setting: under `C[C@@H](N)C1CCC(C(=O)Nc2ccncc2)CC1` (stereo partly drawn) stands “inactive”; under `CCN1CCc2nc(N)oc2CC1`, “inactive”; under `NCCS`, “inactive”.
Same read-out and setting: under `CC(C)c1ccc2c(c1)c(SC(C)(C)C)c(CC(C)(C)C(=O)O)n2Cc1ccc(Cl)cc1` stands “inactive”; under `CS(=O)(=O)Nc1ccc([N+](=O)[O-])cc1Oc1ccccc1`, “inactive”.
For `CN1C2CCC1CC(OC(=O)c1cc(Cl)cc(Cl)c1)C2` (stereo not drawn), the Potency result in test [1], in test [17], in test [8], in test [9] and in test [10] was “inactive” throughout. For the same molecule, the call in test [3], in [4], in test [5], in test [18], in [11] and in test [12] was inactive.
`CC(=O)Oc1ccccc1C(=O)O`: the Potency entry in [1] is “inactive”.
For the molecule `Cc1nc(-c2ccc(-c3ccc(C(=O)N4CCc5cc6c(cc54)C4(CCN(C)CC4)CO6)cc3)c(C)c2)no1`, the Potency in [1] is 10 µM (active); in test [9], 11.2 µM (active). Besides, the outcome in test [11] and in test [12] was inactive.
